Consider 40 compounds from PubChem BioAssay (NCI).

Values joined by “and” are separate entries in the source; they are usually repeats but may differ in a detail not shown here. Equal entries are not always repeated. About 83,000 compounds went through this panel and 20% of them were active in at least one assay; those are over-represented in the sample as a whole.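 Interpretation: 100, growth as untreated; towards 0, rising growth inhibition; 0, no net growth; 0 to -100, cell death. Compounds scoring below 10 were considered active.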 Active and inactive are the calls of the source.

This assay has as its system MDA-MB-468 breast. In words: NCI-60 one-dose screen, 48 h (100 = growth as untreated, 0 = no growth, -100 = all killed). Conditions: 10 µM unless noted.
Take `ClC1=C(Cl)C(=C2C(Cl)=C(Cl)C(Cl)=C2Cl)C(Cl)=C1Cl`: the growth is 114% (inactive).

As for `c1cc(-c2ccc3c(c2)OCO3)n2nccc2n1`, the growth is 95% (inactive).

Turning to `O=C1C=CC(=O)N1c1ccc2ccccc2c1`, the growth was 51.3% (inactive) and 62.7% (inactive).

As to `CC(C)(C)Nc1c(-c2c3ccccc3cc3ccccc23)nc2ccccn12`, the growth is 68.4% (inactive).

`O=C(CNc1ccc(Cl)cc1)Nc1ccc(-c2nc3ccccc3s2)cc1`: the growth was -11.2% (active).

In the case of `CCOC(=O)/C(C#N)=C(/C)C1CC1`, the growth is 98.3% (inactive).

For `COc1ccc(C(=O)/C=C/c2c(Cl)nc3c(c(C)nn3-c3ccccc3)c2-c2ccc(Br)cc2)cc1`, the growth is 103% (inactive).

`OCC1OC(n2ccc3c2ncn2ncnc32)C(O)C1O` (stereo not given): the growth is -5.09% (active).

For `C=C(C)[C@@H]1CC[C@]2(C=O)CC[C@]3(C)[C@H](CC[C@@H]4[C@@]5(C)CCCNC(C)(C)[C@@H]5CC[C@]43C)[C@@H]12`, the growth is 64.6% (inactive).

Regarding `COc1cccc(C(c2cc3c(cc2O)OCO3)N2CCOCC2)c1OC` (stereo not given), the growth was 90.6% (inactive).

With `COc1ccc(/C=C(\C#N)n2nnc3cc(Cl)ccc32)cc1`, the growth is 18.5% (inactive).

For `O=C1C(SCc2ccccc2)=C(Cl)CN1c1ccc(Cl)cc1`, the growth was 16.3% (inactive).

Turning to `CCOc1ccc([C@H]2C(C(=O)c3ccc(Cl)cc3)C3(N[C@@H]2c2ccccc2)C(=O)Nc2ccc(Br)cc23)cc1` (stereo not given in full), the growth is -17.1% (active).

Consider `Nc1c(S(=O)(=O)O)cc2c3c(cccc13)C(=O)OC2=O`, for which the growth was 85.9% (inactive).

For the compound `CCOC(=O)c1c[nH]c2cc(OCC3CC3)c(OCC3CC3)cc2c1=O`, the growth is 107% (inactive).

Turning to `CCNC(=O)N1CCc2c(Br)c3c(c(OC)c2C1Cc1ccc(OC)cc1)OCO3` (stereo not given), the growth was 19.2% (inactive).

For the compound `Cc1nc2cccc(NCc3ccc(C(=O)NO)cc3)c2c(=O)n1-c1ccccc1`, the growth was -15.3% (active).

For `Clc1c(Cl)[n+](Cc2ccc3ccccc3c2)cn1Cc1ccc2ccccc2c1`, the growth is -22.6% (active).

Consider `Oc1cccc(CNC2CCCCC2)c1`, for which the growth was 113% (inactive).

`N#Cc1c(-c2ccccc2)cc(-c2ccccc2)n(CCCCC(=O)NO)c1=O`: the growth is 20% (inactive).

On to `COc1ccc(OC)c(/C=C2\COc3ccc(O)cc3C2=O)c1`, for which the growth was 82.7% (inactive).

In the case of `O=C(NCc1cccnc1)/C(=C\c1ccc(Br)cc1)S(=O)(=O)c1ccccc1`, the growth is -58.9% (active).

Take `Cc1cccc(C)c1NCc1nnc(-c2ccco2)o1`: the growth is 100% (inactive).

With `COc1ccc(NC(=O)c2sc3nc(C)c(C(O)c4ccc(OC)cc4)cc3c2N)cc1` (stereo not given), the growth is 24.8% (inactive).

`CN(C)CCCn1c2c(c3ccc(N4CCNCC4)cc3c1=O)C(=O)c1ccccc1-2`: the growth is -17.2% (active).

Consider `Cc1cc(=O)[nH]c(N/N=C/c2ccccc2O)n1`, for which the growth is 58.1% (inactive).

For `COc1cc2cc(Oc3ccc(NC(=O)Nc4ccc(F)c(C(F)(F)F)c4)cc3)c(C)nc2cc1OCCN1CCOCC1`, the growth is -15.6% (active).

For `COc1ccc(Cn2c(SC)nc(=O)n(Cc3ccc(Cl)cc3)c2=O)cc1`, the growth was 107% (inactive).

For the compound `O=S(=O)(Cc1ccccc1)c1ccccc1`, the growth was 102% (inactive).

On to `O=C1Nc2c(C(=O)O)cccc2/C1=N/c1n[nH]c(=S)s1`, for which the growth was 89.4% (inactive).

`Cc1nc(NC(=O)NC2CCCCC2)sc1C(=O)NN`: the growth is 97.3% (inactive).

Take `Cc1cc(=O)[nH]c(=O)n1Cc1cn(-c2c3ccccc3nc3ccccc23)nn1`: the growth was -66.7% (active).

With `COc1cc(-c2nn(-c3cccc(NC(=O)NCCNC(=O)c4ccccc4)c3)cc2-c2ccncc2)ccc1Cl`, the growth is 12.1% (inactive).

With `Cc1cc(I)nc2ccccc12`, the growth was 109% (inactive).

With `O=C(Nc1ccc(Cl)cc1Cl)Nc1ccc(-c2cccnc2)cc1N1CCC(CO)CC1`, the growth is 23% (inactive).

With `Cc1cc2nc3ccc(=[N+](C)C)cc-3sc2cc1N`, the growth was -13.4% (active) and -40.6% (active).

As to `CCCCCCCCOc1ccc(/C=N/Nc2cc(C)nc3ccc(Cl)cc23)cc1`, the growth was -49.9% (active).

As for `Cc1ccc(C2=NNC(c3sc(Cl)nc3Cl)C2)cc1` (stereo not given), the growth is 93.5% (inactive).

`O=C1Nc2ccccc2/C1=C\c1c(-c2ccc(F)cc2)nc2ccccn12`: the growth is 40.8% (inactive).

As to `CC[C@@H]1O[C@H](O[C@@H](c2cnc[nH]2)[C@H](NC(=O)c2nc([C@H](CC(N)=O)NC[C@@H](N)C(N)=O)nc(N)c2C)C(=O)N[C@H](C)[C@H](O)[C@H](C)C(=O)N[C@@H](C(=O)NCCc2nc(-c3nc(C(=O)NCCCCN=C(N)N)cs3)cs2)[C@@H](C)O)[C@H](O[C@@H]2O[C@H](CO)[C@H](O)[C@H](OC(N)=O)[C@@H]2O)[C@H](C)[C@@H]1C`, the growth is 57% (inactive).
